Screening results as filed in PubChem.
N370S GC: inhibits or activates N370S mutant glucocerebrosidase | P04062 | N370S GC spleen homogenate, 4MU-glucoside fluorescence | Potency, µM (highest dose often 59.4 µM), without a hit: at the highest dose activity change, negative = inhibition, usual class: inhibitors | actives 0.092% (n = 330,000) | AID 2101;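 also: 0% = full enzyme activity and -100% = no enzyme basal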
GAA inh: inhibitors of human lysosomal alpha-glucosidase; P10253; purified human GAA, 4-MU-alpha-glucoside fluorescence; Potency, µM (top dose mostly 76.9 µM), for the others: at the highest dose activity change, negative = inhibition, hits mostly inhibitors; actives 0.005% (n = 200,000);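 also: plate controls were uninhibited enzyme wells for no effect and no-enzyme background for full effect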
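Compounds are titrated up to 77 uM against 4 nM human enzyme. Substrate 4-methylumbelliferyl-alpha-D-pyranoside (400 uM) reacts 20 min at room temperature in pH 5.0 buffer; liberated 4-methylumbelliferone is read at 440 nm.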
LMNA splice mod: changes lamin A minigene splicing in HeLa cells | HeLa LMNA splicing GFP/RFP minigene ratio, 48 h | Potency, µM (highest dose often 46.1 µM), inactives show at the highest dose ratio change, negative = inhibition, usual class: inhibitors | actives 0.01% (n = 200,000) | AID 1487; active = well fitted inhibition curve with a large enough effect in the signal ratio, with a control signal flat, not every such curve was filed as active; inconclusive = small, poorly fitted or top-dose-only effect, or effect the other way, or a change in a side signal; the % refers to the signal ratio
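Read-out is the ratio of GFP to DsRed2 object intensity, acquired by 488 nm laser-scanning cytometry on HeLa lamin A-EGFP minigene reporter cells. Compound incubation 48 hrs at 37 °C in Opti-MEM with 2% FBS; DMSO 0.5% final.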
GAA spleen mod: inhibits or activates alpha-glucosidase in human spleen homogenate | P10253 | Potency, µM (doses to about 79.9 µM), for the others: at the top dose activity change, negative = inhibition, most hits filed as inhibitors | AID 2112 | actives 0.006% (n = 240,000) | human spleen homogenate, 4-MU-alpha-glucoside fluorescence;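 also: 0% = enzyme with vehicle and -100% = no enzyme basal signal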
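AC50 values come from Hill-equation fits of concentration-response data, normalized to no-enzyme and full-activity controls. Enzyme source: 1 ug human spleen homogenate; 1 mM fluorogenic 4-MU glucoside, pH 5.0 citrate buffer, 37 C, 40 min.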
GAA glycogen mod: inhibitors or activators of human alpha-glucosidase glycogen cleavage; P10253; actives 0.38% (n = 300,000); Potency, µM (titrated, usually from 76.4 µM), inactives show at the top dose activity change, negative = inhibition, actives largely listed as inhibitors; recombinant GAA, glycogen substrate, Amplex Red glucose oxidase fluorescence; AID 2100;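 also: 0% = full enzyme reaction and -100% = no-enzyme basal signal; the screen sought inhibitors and activators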
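qHTS, 1536-well; enzyme 4 nM final; cpd up to 77 uM; substrate bovine liver glycogen 30 ug; 50 mM citrate/phosphate pH 5.0, 0.01% Tween-20; 37 C, 40 min; Amplex Red detection 45 min RT; Hill fit → AC50.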
Active calls of the source: *; ? = inconclusive; · = no result shown; [ ] = remark or other dose. Hits are enriched below; roughly 0.41% of the tested compounds scored in any of these assays. Unless noted, calls follow the shape of the dose curve; as a rule, active = well fitted curve in the direction sought with a large enough effect; inconclusive = small, poorly fitted or top-dose-only effect, or another doubt; inactive = no such curve, though single readings can be large; an effect the other way counts as inactive or inconclusive. Unless noted, % is scaled to controls: 0 for no effect and ±100 for the full control effect; potency is read from the fitted curve at half-maximal effect.

SMILES	N370S GC	GAA inh	LMNA splice mod	GAA spleen mod	GAA glycogen mod
OCCNc1nc(-c2cccnc2)nc2ccccc12	8%	-8%	?	-3%	-13%
Cc1ccc(-c2nc3cc(C(C)C)ccc3o2)cc1NC(=O)c1cc([N+](=O)[O-])ccc1N1CCOCC1	·	·	·	·	-11%[76.3 µM]
Cc1cc(C(=O)NNc2ccc(C(C)C)cc2)n(C(C)(C)C)n1	-2%	·	·	-6%	28µM*
COc1cc(-c2nc3ccc(C)cn3c2Nc2ccc3c(c2)OCCO3)ccc1O	?	?	?	-1%	0%
S=C(NCCNC(=S)Nc1ccccc1)Nc1ccccc1	-10%	·	·	·	-4%[76.3 µM]
Cc1ccccc1OCCn1cc(/C(N)=N/O)c2ccccc21	·	-8%	?	-5%	32µM*
Cc1cc(C)c2c(-n3cccc3)c(C(=O)NNS(=O)(=O)c3ccc(Cl)cc3)sc2n1	26%	-16%	9%	-5%	20µM*
CC(C)C[C@H](NC(=O)[C@H](Cc1cnc[nH]1)NC(=O)[C@@H](N)Cc1cnc[nH]1)C(=O)NCC(=O)NCC(=O)N[C@@H](C)C(=O)N[C@@H](CCCCN)C(=O)N[C@@H](CCC(N)=O)C(=O)N[C@@H](C)C(=O)NCC(=O)N[C@@H](CC(=O)O)C(=O)N[C@H](C(=O)O)C(C)C	-8%	·	·	-2%	·
CN(C)c1ccc(C(=C2C=CC(=[N+](C)C)C=C2)c2ccc(N(C)C)cc2)cc1	3.2µM*	·	·	-4%	·
Clc1ccc2c(c1)C(N1CCNCC1)Cc1ccccc1S2 (centres undefined)	?	0%	-3%	7%	3%
CCOC(=O)c1[nH]c2ccc(OC)cc2c1NC(=S)N1CCN(c2ccccc2OC)CC1	5%	3%	?	-7%	4µM*
COc1ccc(C(O)(C(=O)NNc2ccc(C)cc2)c2cccs2)cc1 (centres undefined)	9%	-2%	12%	1%	20µM*
CCn1c2ccccc2c2cc(CN3CCN(Cc4cc(OC)ccc4O)CC3)ccc21	-12%	-15%	·	-1%	7.9µM*
COc1ccc(-c2nc3cc(C)ccn3c2NCc2ccc3c(c2)OCO3)cc1	5%	?	·	-4%	?
Cc1ccc(SCC(c2ccccc2)N2CCN(C)CCC2=O)cc1 (centres undefined)	-9%	·	·	5%	·
Nc1cc(C(=O)O)c(O)c(S(=O)(=O)O)c1	10%	·	·	2%	·
COc1cc(/C=N/Nc2nn3cnnc3c3ccccc23)ccc1O	-6%	-10%	-10%	6%	18µM*
COc1ccc(-c2cnc(NCc3ccc(C)cc3)n2C)cc1	·	·	·	·	10µM*
[O-][n+]1onc2c1CCC1N(O)C(c3ccccc3)CC21O (centres undefined)	1%	1%	-6%	-2%	28µM*
Cc1ccc(Nc2nc(-c3c(C)nc4ccccn34)cs2)cc1	-10%	-7%	?	6%	28µM*
Oc1c(C(c2ccccc2F)N2CCN(c3ccccc3F)CC2)sc2nc(-c3ccco3)nn12 (centres undefined)	·	·	12%[46 µM]	·	·
CC(C)CC(=O)NC(NC(=S)Nc1sc2c(c1C#N)CCCC2)C(Cl)(Cl)Cl (centres undefined)	8%	-8%	?	1%	28µM*
COC(=O)/C=C/c1cccc(N(Cc2ccc(-c3ccc(N(C)C)cc3)cc2)C(=O)C2CCCCC2)c1	3%	·	·	-10%	·
COC(=O)c1[nH]c2ccc(F)cc2c1NS(=O)(=O)c1ccc(OC)cc1OC	6%	-2%	-7%	-16%	?
CCCCCCNC(=O)Nc1ccc(S(=O)(=O)Nc2ccc(CCNC[C@H](O)COc3ccc(O)cc3)cc2)cc1	7.9µM*	·	·	-13%	·
SMILES	N370S GC	GAA inh	LMNA splice mod	GAA spleen mod	GAA glycogen mod
CCn1nc(C)cc1Nc1ccccc1	?	-11%	-3%	-5%	14µM*
O=C(NNC(=S)NC1CCCCC1)c1cccs1	7%	-2%	?	-8%	?
C1CCCNCC1	9%	·	·	2%	·
Cc1ccc2nc(-c3cccc(Cl)c3)c(Nc3ccc4c(c3)OCO4)n2c1	·	·	·	·	-20%[76.3 µM]
CC(=O)c1ccc(NS(=O)(=O)c2c(C)cc(C)cc2C)cc1	-9%	?	20%[46 µM]	2%	-9%
CN(C(=O)c1nn(C)c2c1COc1ccccc1-2)c1cccc(C(F)(F)F)c1	·	·	·	·	-6%[76.3 µM]
COc1ccc(NC(=S)N(CCCN2CCOCC2)Cc2cn(C)c3ccccc23)cc1	0%	-4%	?	-12%	-24%
N#Cc1c(/N=C/c2ccco2)sc2c1CCC2	5%	-10%	-16%	4%	22µM*
CCCCOc1ccc(S(=O)(=O)Nc2ccc(NC(C)=O)cc2)cc1	-13%	-9%	?	-23%	-17%
Cc1cc(=O)oc2cc(OCC(=O)NC(Cc3c[nH]c4ccc(O)cc34)C(=O)O)c(Cl)cc12 (centres undefined)	1%	·	·	·	7.9µM*
O=C(Nc1ccccc1)Nc1ccc2ocnc2c1	1%	0%	19%[46 µM]	3%	-13%
COc1ccc(C(=O)C2CCCN(C3Cc4ccccc4C3)C2)cc1OC (centres undefined)	11%	?	·	-1%	16µM*
CCOC(=O)c1ccc(N2C(=O)CC(Nc3ccc(O)cc3)C2=O)cc1 (centres undefined)	-18%	·	·	-6%	10µM*
CCNC(=S)NNc1nc(N2CCOCC2)nc(N2CCOCC2)n1	0%	4%	23%[9.22 µM]	-1%	?
CC(=O)Nc1nc(C)c(-c2csc(Nc3ccc(O)cc3)n2)s1	?	0%	?	2%	25µM*
c1ccc(Nc2nc(NCc3ccco3)c3ccccc3n2)cc1	?	·	·	8%	-3%
COc1ccc(CNc2ccnc(-c3ccccc3OC)n2)c(OC)c1	-12%	·	?	-1%	·
COc1cccc(/C=C2\SC(=S)N(C(C)C(=O)NC3C=CS(=O)(=O)C3)C2=O)c1 (centres undefined)	16µM*	·	·	·	·
Cc1c(C(=O)N(C)C2CCCCC2)sc2nc3ccc(N)cc3n12	-21%	·	·	-3%	·
Clc1cccc(-c2nc3ccccn3c2Nc2ccc3c(c2)OCCO3)c1	·	·	·	·	4µM*
CCOc1ccc(C(=O)N(Cc2ccc(C(C)C)cc2)Cc2ccco2)cc1	·	·	·	·	-15%[76.3 µM]
NC(=O)c1ccc2nc(-c3ccc(Oc4ccc(Cl)cc4)cc3)[nH]c2c1	-21%	·	·	-2%	·
CCOC(=O)Nc1sc(NS(=O)(=O)c2ccc(C)cc2)nc1C	·	?	2%	-2%	28µM*
CC(=O)N1CCN(c2ccc(NCc3ccc(C)s3)cc2)CC1	-12%	-2%[15.4 µM]	2%	-7%	16µM*
Cc1ccc2c(c1)c1c(n2CC(O)CNC(CO)(CO)CO)CCCC1 (centres undefined)	11µM*	-7%	5%	-1%	25%
c1ccc2c(c1)Nc1ccncc1S2	-1%	·	·	2%	18µM*
O=C(C1=C[C@@H](c2ccc(C(F)(F)F)cc2)C[C@@H](OCc2ccc(CO)cc2)O1)N1CCN(Cc2ccccc2)CC1	13µM*	·	·	1%	2%
COC(=O)Cn1cnc2c(nnn2-c2ccc(F)cc2)c1=O	4%	·	·	·	15%[76.3 µM]
